# Experimental data published in ChEMBL document CHEMBL3988442, “University of Dundee, Small-Polar-MMV Screening Library” (2021).
# Hit rate of the full screen: of about 38,000 compounds, about 1,200 (3.2%) showed an effect of 50% or more. The median lay at about -58%. The sample holds strong results, similar compounds and a random draw of the others, so the mix is not that of the screen.
# Test system: Plasmodium falciparum
# Assay: Calibr Malaria Delayed Death Assay SOP
# Format: functional, organism-based
# Set-up: scale not given: in the data most compounds retested in dose-response had high values
# Conditions: concentration 4.99e-06 (unit not given; other assays of the set use mol/L)
row,Structure (SMILES),Percent Effect [%]
1,O=C(O)C1(O)CCN(c2ccnc3c(C(F)(F)F)cccc23)CC1,-178.3
2,Cc1ccc(-n2cnnn2)cc1NCC(=O)Nc1ccccc1Cl,78.71
3,CN1CCCN(c2nccc(-c3cc(C(=O)O)ccn3)n2)CC1,-114.4
4,CCN1CCC2(CC1)CC(NCc1ccncc1)c1ccccc1O2.O=C(O)C(F)(F)F.O=C(O)C(F)(F)F.O=C(O)C(F)(F)F (centres undefined),77.69
5,COc1cccc(CNc2nnc(C(C)(C)C)o2)c1OC,-115.2
6,Fc1cccc(-n2cc(CN3CCCCC3CCn3ccnc3)cn2)c1 (centres undefined),67.59
7,CC(=O)c1cn(CCC(=O)Nc2c3c(nn2C)CSC3)c2ccccc12,26.69
8,Cc1nn(C)c2nc(NCCCN3CCCC(CO)C3)sc12 (centres undefined),-120
9,FC(F)(F)C1CN(Cc2cccc(OCc3ccccn3)c2)CCO1 (centres undefined),-40.76
10,CCc1[nH]c2c(CNc3cncc(C(=O)OC)n3)cc(C)cc2c1C,-28.2
11,CN(Cc1ccc(N(C)C)cc1)C(=O)NCc1nnc2n1CCC2,-107.1
12,COc1ccccc1C(=O)Nc1c(F)c(C(=O)NCCC(C)C)nn1C,-92.84
13,CNC(=O)NCC1CCC2(CCN(C(=O)c3ccccn3)CC2)CO1.O=C(O)C(F)(F)F (centres undefined),-170.4
14,CC(C)[C@@H](N)C(=O)NCc1cccnc1N1CCc2ccccc2C1,28.21
15,CC(=O)N1CCN(c2nc(C(F)(F)F)nc3sc(C)c(C)c23)CC1,-31.05
16,Cc1c[nH]c(CN(C)C(=O)C(C)(C)NC(=O)c2cccs2)n1,-87.6
17,CN1C(Cn2cccn2)C[C@@H]2CN(Cc3cccnc3)CC[C@@H]21.O=C(O)C(F)(F)F.O=C(O)C(F)(F)F.O=C(O)C(F)(F)F.O=C(O)C(F)(F)F (some centres undefined),11.1
18,Cc1cc(F)ccc1CN1CCCC(O)(CN2CCCC2)C1 (centres undefined),66.53
19,Cc1ccc(CNC(c2ccc(F)cc2)c2nccn2C)o1 (centres undefined),-33.59
20,Cc1cccc(CN2CCCC3(CCN(CC4CCCO4)CC3)C2)n1.O=C(O)C(F)(F)F.O=C(O)C(F)(F)F (centres undefined),42.53
21,O=c1[nH]c(NC2CCCC2)nc2nccc(-c3ccco3)c12,71.56
22,CCNC(=O)C1CCN(c2cc(-c3ccccc3)nc3ccnn23)C1 (centres undefined),-30.81

row,Structure (SMILES),Percent Effect [%]
1,CCc1nnc2n1CCN(Cc1nc3c(F)cccc3[nH]1)C2,-34.12
2,O=C(Nc1cn[nH]c1)N1CCCCCC1c1ccncc1 (centres undefined),-103.8
3,c1csc(CN(Cc2ccsc2)CC2CCCO2)n1 (centres undefined),-152.6
4,CCOC(=O)[C@H]1[C@@H](O)C(=O)N(C)C12CCN(C(=O)CC(C)(C)C)CC2,-173.1
5,CCN1CCN(C[C@H]2CC[C@@H](Cc3ccc4c(c3)OCO4)O2)CC1,-22.56
6,Cc1c(CN2CCCCC2)c(O)n(CCCO)c(=O)c1C#N,-126.8
7,CN(C)c1ccc(CNC2(c3ccc(F)cc3)CCOCC2)cc1F,25.79
8,Cc1nc2c(c(NC3CCN(Cc4ccccc4)CC3)n1)CCNCC2,78.1
9,CN(Cc1cc2cc(F)ccc2[nH]1)c1cc(C2CCCNC2)ncn1 (centres undefined),83.71
10,COC(=O)N1CCC(NC(=O)N2CCCC2c2ccsc2)CC1 (centres undefined),-44.77
11,CO[C@@H]1CCN(Cc2ccoc2)[C@H]1Cc1ccccc1.O=C(O)C(F)(F)F,59.96
12,COc1cc(Cl)c(NCc2c(C)noc2C)cc1OC,-68.38
13,Fc1ccc(C2(CNCCc3cccs3)CCOC2)cc1 (centres undefined),43.71
14,CC(C)(C)OC(=O)N1CCN(c2nnc(Br)s2)CC1,-125.7
15,CS(=O)(=O)NC(=O)c1ccn(-c2ccc(Cl)c(Cl)c2)n1,-100.9
16,O=C(c1cccc2c1OCO2)N1CCCC(n2ccnc2)C1 (centres undefined),-40.58
17,CCN(CC)C(=O)COc1ccnc2cc(OC)ccc12,-91.77
18,Cc1cc(N(Cc2cccs2)C2CC2)n2nc(C(F)(F)F)nc2n1,65.64
19,O=C(CCn1cccc1)N1CCc2[nH]nc(COc3ccccc3)c2C1,-21.18
20,CSc1ccc(CN(CCO)C(=O)CCc2ccc(O)cc2)cc1,-83.46
21,COc1ccc(NC(=O)Cn2nc(C)ccc2=O)cc1OC,-36.97
22,CC(C)c1ncc(C(=O)N2CCOCC2CC(=O)c2ccco2)s1 (centres undefined),-45.87

row,Structure (SMILES),Percent Effect [%]
1,Cc1csc(C2CCCCN2C(=O)COCc2nc(C)no2)n1 (centres undefined),-74.6
2,CN(C)C1CCN(c2cc(-c3ccccc3)nc3ccnn23)C1 (centres undefined),51.07
3,O=C(O)C(F)(F)F.O=C(O)C(F)(F)F.c1coc(CN2C[C@@H]3OCCN(CC4CCCO4)[C@@H]3C2)c1 (some centres undefined),-57.01
4,CCOc1cccc(CNc2ccccc2C(=O)OC)c1O,-51.83
5,O=C(COc1coc(CN2CCCC2)cc1=O)Nc1cc(Cl)ccc1Cl,79.74
6,Fc1cnc(N2CCCC3(CN(Cc4ccccc4)CCO3)C2)nc1.O=C(O)C(F)(F)F (centres undefined),-95.68
7,O=C1CCSCC(C(=O)N2CCC(O)CC2)N1 (centres undefined),-111.3
8,COc1cccc(CNc2cc(C)nc(-c3ccncc3)n2)c1O,-16.17
9,Cc1cc(N2CCCN(Cc3ccc(C)o3)CC2)ccn1,32.48
10,COc1ccc(CN2C[C@H]3CCC[C@@H](CN(C)C4CC4)[C@H]3C2)cn1.O=C(O)C(F)(F)F.O=C(O)C(F)(F)F,77
11,c1ccc(-c2cc(CN3C[C@@H]4CC[C@H](C3)N(CC3CC3)C4)on2)cc1,16.35
12,Cc1nn(C)c2c(N3CCC(C)CC3)nc(C3CC3)nc12,-7.534
13,CS(=O)(=O)N1CCC(CNC(=O)C2CCC2)CC1,-20.15
14,CSCC[C@H](NC(=O)CCn1ccc2c(Cl)cccc21)C(=O)O,-54.73
15,COc1cc(-c2cc(=O)[nH]cn2)cc(OC)c1OC,-8.244
16,Cc1ccc2cccc(S(=O)(=O)N(C)C3CCCN(C)C3)c2n1 (centres undefined),32.17
17,Cc1cccc(C(C)(C)CNC(=O)CN(C)S(=O)(=O)c2cccnc2)c1,-59.91
18,CCn1nc(C)c(CN(CCOC)Cc2ccccn2)c1C,-17.72
19,CNCc1cc(F)ccc1Oc1ccc(F)cc1,15.63
20,CCn1cc(CNCC(c2ccc(Cl)cc2)n2cccn2)cn1 (centres undefined),59.81
